An excerpt weighted towards active compounds, which were near 0.25% of everything screened.
Bcl-XL Bim block: inhibitors of Bim-Bcl-XL binding, primary screen, biochemical, multiplexed, bead flow cytometry, human Bcl-XL; Bcl-2-like protein 1 (Homo sapiens), Q07817; Bim peptide-Bcl-XL binding, fluorescence; inhibition, % at 10 µM; 0.04% of 190,000 active; AID 1007, 2008
Bim-Bcl-2: inhibitors of Bim-Bcl-2 binding, primary screen, biochemical, multiplexed, human Bcl-2 family; Bead-based flow cytometry, Bim peptide-Bcl-2 binding; inhibition, % at 10 µM; 0.06% of 190,000 active; Apoptosis regulator Bcl-2 (Homo sapiens), P10415; in the data active means inhibition above about 40%;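 further: 0% = no compound wells with probe peptide and 100% = reference peptide inhibitor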
Furin inh: human furin inhibitors, primary screen, biochemical, fluorescence intensity; inhibition, % at 20 µM or 30 µM; 0.061% of 220,000 active; AID 463115, 2010; purified furin, fluorogenic substrate cleavage; P09958; in the data active means inhibition above about 25%
Target sequence (P09958 108-714 limits assumed): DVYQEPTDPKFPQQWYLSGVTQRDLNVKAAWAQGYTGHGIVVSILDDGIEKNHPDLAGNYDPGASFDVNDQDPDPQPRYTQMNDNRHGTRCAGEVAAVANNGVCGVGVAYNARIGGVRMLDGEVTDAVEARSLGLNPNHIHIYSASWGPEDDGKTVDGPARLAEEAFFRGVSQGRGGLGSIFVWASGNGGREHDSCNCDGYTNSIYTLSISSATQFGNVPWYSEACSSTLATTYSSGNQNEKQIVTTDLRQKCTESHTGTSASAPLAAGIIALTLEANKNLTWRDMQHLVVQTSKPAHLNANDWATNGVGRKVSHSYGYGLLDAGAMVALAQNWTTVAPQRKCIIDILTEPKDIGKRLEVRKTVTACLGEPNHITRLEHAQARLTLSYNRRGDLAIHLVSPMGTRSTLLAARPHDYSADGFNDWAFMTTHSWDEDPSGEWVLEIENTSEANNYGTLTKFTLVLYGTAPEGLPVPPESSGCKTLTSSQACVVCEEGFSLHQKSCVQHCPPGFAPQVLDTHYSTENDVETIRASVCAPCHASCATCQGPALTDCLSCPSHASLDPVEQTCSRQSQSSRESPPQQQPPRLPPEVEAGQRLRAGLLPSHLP
Bcl-B Bim block: inhibitors of Bim-Bcl-B binding, primary screen, biochemical, multiplexed, human Bcl-2 family; 0.073% of 190,000 active; bead-based flow cytometry, Bim peptide-Bcl-B binding; Bcl-2-like protein 10 (Homo sapiens), Q9HD36; inhibition, % at 10 µM;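 further: 0% = tracer peptide without compound and 100% = reference inhibitor peptide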
Bcl-W Bim block: inhibitors of Bim binding to Bcl-W, primary screen, biochemical, multiplexed, bead-based flow cytometry | Bcl-2-like protein 2 (Homo sapiens), Q92843 | Bim peptide-Bcl-W binding | inhibition, % at 10 µM | 0.02% of 190,000 active | AID 952, 2007;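 further: 0% = bound tracer without compound and 100% = peptide blocker; higher means less fluorescent Bim peptide bound to Bcl-W beads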
Bfl-1 Bim block: inhibitors of Bim binding to Bfl-1, primary screen, biochemical, multiplexed, bead-based flow cytometry. Bcl-2-related protein A1 (Homo sapiens), Q16548. Bim-Bfl-1 binding inhibition. inhibition, % at 10 µM. 0.12% of 190,000 active;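 further: 0% = wells without compound plus tracer and 100% = blocker peptide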
An asterisk follows results filed as active; . = not tested or not shown. Unless noted, no stated cut-off is given here; in the data, active means inhibition above about 40%.

SMILES	Bcl-XL Bim block	Bim-Bcl-2	Furin inh	Bcl-B Bim block	Bcl-W Bim block	Bfl-1 Bim block
CNc1ccc(Br)cc(C(=O)/C=C/c2ccc(OC)cc2)c1=O	0	8	-5	-8	10	18
C/C(=N\NC(=O)COc1ccc(C(C)(C)C)cc1)c1ccc2c(c1)OCCO2	31	85*	-19	88*	48*	32
COc1ccc(S(=O)(=O)NCCOc2cccc3cccnc23)cc1OC	3	76*	-6	65*	0	44*
CC(C)CCN(C(=O)Nc1ccc(Cl)cc1)C1CCN(C(C)C)CC1	0	-1	-16	-3	-3	-2
Cc1nn(Cc2ccccc2)c(Cl)c1/C=C1\NC(=S)NC1=O	-2	-7	-17	-5	-2	-3
Cc1csc2c(SCC(=O)NNC(=O)C(Cl)Cl)ncnc12	.	.	-12	.	.	.
CC(C)(C)C1CCC(=NNC(=O)c2cc3c(s2)CCCC3)CC1 (stereo not drawn)	43*	29	-4	26	41*	44*
CCN(CC)CCC(c1ccc2c(c1)OCO2)c1c(O)cc(OC)cc1OC (stereo not drawn)	.	.	-25	.	.	.
O=C1Nc2ccc([N+](=O)[O-])cc2C1(O)N1CCCCCC1 (stereo not drawn)	1	-2	9	0	0	-1
CNc1ccc(Br)cc(C(=O)/C=C/c2cc(OC)ccc2OC)c1=O	26	25	-17	-21	22	42*
CC1CCN(C2(O)C(=O)Nc3ccc(Br)cc32)CC1 (stereo not drawn)	63*	47*	-20	57*	17	6
COc1cccc(C(=O)NC(=S)Nn2cnnc2)c1OC	-6	-5	-23	-27	-2	2
c1ccc(Cc2nnc(-c3ccccc3)o2)cc1	1	-6	-8	-4	0	-4
COC(=O)/C(=C/c1ccc(F)cc1)NC(C)=O	0	28	-18	48*	-4	1
C#CCn1cc(C=C2C(=O)c3ccccc3C2=O)c2ccccc21	24	58*	-18	71*	39	39
Cc1cc(N/C(=N/S(=O)(=O)c2cc(F)ccc2F)c2ccccc2)n(-c2ccccc2)n1	16	50*	-25	66*	18	19
Nc1nc(N2CCCCC2)c(C=O)c(N2CCCCC2)n1	1	-5	-23	-2	2	-6
O=C(C1CCC(Cn2c(=S)[nH]c3ccccc3c2=O)CC1)N1CCN(c2ccccc2)CC1 (stereo not drawn)	.	.	-4	.	.	.
Cc1nc(SCc2ccc(O)c([N+](=O)[O-])c2)n[nH]1	-10	-5	31*	-31	-12	-2
CCCOc1ccc(C2NC(=O)NC2=O)cc1 (stereo not drawn)	-3	-8	27*	-4	-4	-18
CCCCCOc1ccc(C2NC(=O)NC2=O)cc1 (stereo not drawn)	-7	-8	-16	-4	3	-12
O=C(Nc1nc2ccccc2[nH]1)c1cc2ccccc2o1	-2	-1	-23	-1	2	1
CN1CCN(C2=C(Cl)C(=O)C(c3cnc(N4CCCCC4)s3)=C(Cl)C2=O)CC1	26	44*	-13	58*	30	54*
CSc1ccc(N=Nc2c(C)[nH]n(C)c2=O)cc1	.	.	26*	.	.	.
Cc1ccc(-c2cc(-c3ccc4c(c3)OCO4)c(C#N)c(N)n2)o1	-1	5	-28	-3	7	24
SMILES	Bcl-XL Bim block	Bim-Bcl-2	Furin inh	Bcl-B Bim block	Bcl-W Bim block	Bfl-1 Bim block
O=C1CC(c2ccccc2)CC(=O)C1=CN1CCCC1 (stereo not drawn)	.	.	33*	.	.	.
OCCN1CCN(CCCc2c3c(cc4c2CCC4)CCC3)CC1	32	21	-28	61*	32	13
COc1c(F)c(F)c(C(=O)Nc2ccccc2N2CCN(C(C)=O)CC2)c(F)c1F	-3	-7	-9	-3	-6	-5
COc1c(F)c(F)c(C(=O)Nc2ccccc2N2CCN(C(=O)C(C)C)CC2)c(F)c1F	18	83*	-28	.	12	.
O=C(NN=C1CCC(c2ccccc2)CC1)c1cc2c(s1)CCCC2 (stereo not drawn)	-13	-1	-13	-6	-4	-10
CN(C)c1ccc(/C=C2/SC(=O)N(CCN=C3NS(=O)(=O)c4ccccc43)C2=O)cc1	50*	91*	-18	92*	71*	48*
CN1C(=O)C(CC(=O)Nc2ccc(F)cc2)N(NC(=O)c2cccc(F)c2)C1=S (stereo not drawn)	.	.	-15	.	.	.
O=C(CCc1nnc(-c2ccc3c(c2)OCO3)o1)N1CCC(c2ccc(F)cc2)C1 (stereo not drawn)	-1	-1	-23	-3	-2	-6
O=C1CSC(c2cccnc2)N1Cc1ccc(Cl)c(Cl)c1 (stereo not drawn)	.	.	-17	.	.	.
Cc1nc2scc(-c3ccccc3)c2c(=O)n1N=C1C=CC(=O)C=C1	4	17	-19	-1	19	40*
Cc1ccc(-n2[nH]c(C)c(/C=N/Nc3ccc([N+](=O)[O-])cc3[N+](=O)[O-])c2=O)cc1C	43*	25	-1	42*	30	42*
CCOC(=O)C1=C(CC)Nc2ccccc2N=C1NC(=O)c1ccc(S(=O)(=O)N2CCOCC2)cc1	4	78*	-15	75*	0	57*
CCOC(=O)CCCNC(=O)c1cncc(O)c1	15	72*	-17	68*	11	46*
CN(C)c1ccc(NC2=C(Cl)C(=O)c3ccccc3C2=O)cc1	9	28	-15	-2	48*	71*
CCN(CC)CCN(C(=O)c1cccc(N2C(=O)CCC2=O)c1)c1nc2cc3c(cc2s1)OCO3	-2	-2	-14	1	4	-3
Cc1cc(C)nc(SCc2cc(=O)c(OC(=O)c3ccc(Cl)c([N+](=O)[O-])c3)co2)n1	52*	13	-11	18	36	0
Cc1ccc(Nc2nc(CSc3nnc(-c4cccnc4)n3-c3ccccc3C)cs2)cc1	32	29	3	14	25	42*
O=C(Nc1nc(-c2cccs2)c(-c2cccs2)s1)C1CCCC1	-10	-8	-17	-11	-8	-13
CC(C)(C=O)C1=CC(=O)c2ccccc2C1=O	2	2	-25	15	9	49*
COc1ccccc1NC(=O)c1cc(S(=O)(=O)N2CCOCC2)ccc1Cl	5	-6	29*	-11	0	-15
Nc1cnccc1C(=O)O	-1	2	-18	-2	0	-2
CC(=O)Nc1ccc(NC2=C(Cl)C(=O)c3ccccc3C2=O)cc1	-5	4	-9	-57	9	35

Screening results as filed in PubChem.
